Screening data: PubChem BioAssay, several laboratories
MazF activator: increases E. coli MazEF RNase cleavage of RNA; 350,000 compounds, 0.32% hits; activation, % at 20 µM; AID 504720; P0AE70; FAM/BHQ RNA-DNA oligo cleavage fluorescence, 5 h; in the data active = activation above about 50%
Target sequence (P0AE70 whole entry, looked up): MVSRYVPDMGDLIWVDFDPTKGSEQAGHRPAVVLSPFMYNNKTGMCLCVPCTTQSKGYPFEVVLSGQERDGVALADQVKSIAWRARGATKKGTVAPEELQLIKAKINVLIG
Y pestis TopoI: inhibitors of Yersinia pestis topoisomerase I; Y. pestis Topo-I cleavage product accumulation, plate reader; 360,000 compounds, 0.064% hits; activity, % at 10 µM; in the data active = activity above about 50%, passing the limit was not always enough
BJeLR viability: BJeLR cell viability loss. BJeLR (HRASV12) viability, CellTiter-Glo ATP luminescence, 48 h. inhibition, % (test concentration not listed). 300,000 compounds, 0.17% hits. AID 1554; in the data active = inhibition above about 50%
3CLpro inhibitor: SARS-CoV 3CLpro protease inhibition; recombinant SARS-CoV 3CLpro, quenched FRET peptide cleavage; inhibition, % at 6 µM; 290,000 compounds, 0.14% hits; in the data active = inhibition above about 12%
Mtb BioA inh: BioA (M. tuberculosis) enzyme inhibition; inhibition, % at 9.99 µM; purified M. tuberculosis BioA enzyme, plate reader; 360,000 compounds, 0.096% hits; AID 602481; in the data active = inhibition above about 40%
PfHsp40 yeast: rescue of PfHsp40-mediated yeast toxicity. S. cerevisiae expressing PfHsp40, growth rescue, ATP luminescence. growth rescue, % at 12.5 µM. 340,000 compounds, 0.68% hits. AID 504582; in the data active = growth rescue above about 28%, passing the limit was not always enough;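 note: yeast W303a lacking pdr1 and pdr3 grown in galactose medium; growth measured after three days at 30 °C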
* hit, by the source's call; ? = inconclusive; . = no result given; + = active, no number. Shown are actives, neighbours in structure and some others; about 1.1% of the full set was active somewhere.

SMILES	MazF activator	Y pestis TopoI	BJeLR viability	3CLpro inhibitor	Mtb BioA inh	PfHsp40 yeast
CNC(=O)C[C@@H]1CC[C@H]2[C@@H](COc3ccc(NC(=O)c4cccc(F)c4)cc3C(=O)N2C)O1	.	.	.	.	3	.
C[C@@H]1CN([C@@H](C)CO)C(=O)c2cc(/C=C/c3ccccc3)cnc2O[C@@H]1CN(C)Cc1ccc2c(c1)OCO2	.	.	.	.	1	.
COc1cccc(Nc2nc(N)nc(CCl)n2)c1	7	-9	22	3	-1	?
Cc1ccc(NC(=O)c2cc(N3C(=O)C=CC3=O)ccc2N2CCOCC2)cc1Cl	-4	12	1	2	.	36*
CCc1ccc(N2C(=O)CN(Cc3ccc(OC)c(OC)c3)C2=S)cc1	2	10	8	-1	-1	31*
C[C@@H]1CCCCO[C@@H](CN(C)S(=O)(=O)c2cccs2)[C@H](C)CN([C@H](C)CO)C(=O)c2cc(NC(=O)NC3CCCCC3)ccc2O1	.	.	.	.	-5	.
Cc1noc(C)c1S(=O)(=O)Nc1ccc2c(c1)C(=O)N([C@@H](C)CO)C[C@H](C)[C@@H](CN(C)C(=O)Nc1ccc(C(F)(F)F)cc1)OCCCC[C@H](C)O2	.	.	.	.	-2	.
Nc1cc(OC(=O)c2cccs2)nn1S(=O)(=O)c1ccc(F)cc1	-8	-7	2	-2	0	0
CCCNC(=O)N1C[C@H](O)COC[C@H]2O[C@@H](CC(=O)N3CCOCC3)CC[C@@H]21	.	.	.	.	-1	.
CC(=O)Nc1ccc2c(c1)C(=O)N(C)[C@H]1CC[C@H](CC(=O)Nc3ccccc3Cl)O[C@@H]1CO2	.	.	.	.	3	.
CCOc1ccc(/C=C2\SC(=S)N(NS(=O)(=O)c3ccccc3)C2=O)cc1OC	-1	14	-9	10	.	60*
Cc1cc(C)n2nc(C(=O)NCc3ccccc3)cc2n1	4	10	2	-3	1	-2
CCCC(=O)Nc1ccc2c(c1)C(=O)N(C)[C@@H]1CC[C@@H](CC(=O)NC3CCCC3)O[C@H]1CO2	.	.	.	.	-3	.
CCCCCCNC(=O)C(C#N)c1nc2ccccc2nc1N1CCCC1 (stereo not drawn)	370*	-6	1	2	-4	0
O=[N+]([O-])c1ccc(S(=O)Cc2ccccc2)c([N+](=O)[O-])c1 (stereo not drawn)	1	-7	.	.	.	253*
C[C@H]1[C@H](OC(=O)CCC(=O)NCc2ccc(C(=O)O)cc2)O[C@@H]2O[C@@]3(C)CC[C@H]4[C@H](C)CC[C@@H]1C24OO3	1	4	9	-7	-1	188*
CCN1CCN(C(=S)c2ccc(OCC(=O)NCc3ccccc3)cc2)CC1	5	-10	-1	5	.	5
COc1ccc(/C=C2\SC(=S)N(CCCC(=O)Nc3cc(C)on3)C2=O)cc1OC	150*	-7	0	8	0	-1
COc1ccc2oc(C(=O)N(C)Cc3ccc4c(c3)OCCO4)c(C)c2c1	-5	1	-11	.	1	-2
Cc1cccc(C2=NN(c3ccc(Br)cc3)[C@@H](C(=O)N3CCOC3=O)[C@@H]2c2ccc(Cl)cc2)c1	129*	-7	.	.	-2	1
O=C(CSc1nnc(SCc2cccc3ccccc23)s1)N/N=C/c1c[nH]c2ccccc12	-15	8	-4	0	.	-2
CNC[C@H]1OCCCC[C@H](C)Oc2ccc(N(C)C)cc2C(=O)N([C@H](C)CO)C[C@@H]1C	.	.	.	.	-7	.
COc1cc(NC(=O)C2CCCN(c3ncnc4c3nc3n4CCCCC3)C2)cc(OC)c1OC (stereo not drawn)	6	14	5	0	1	44*
Cc1ccc(C)c(Nc2nc3c(S(=O)(=O)c4ccccc4)nnn3c3ccccc23)c1	135*	5	-2	1	.	-1
C[C@@H]1CN([C@H](C)CO)C(=O)c2cc(C#Cc3ccccc3)cnc2O[C@H]1CN(C)C(=O)CN(C)C	.	.	.	.	3	.
CO[C@@H]1CN(C)C(=O)c2cc(NC(=O)C3CC3)ccc2OC[C@@H](C)N(CC2CC2)C[C@@H]1C	.	.	.	.	-1	.
CC(C)CC#Cc1ccc2c(c1)O[C@@H](CN(C)C(=O)Nc1ccccc1F)[C@@H](C)CN([C@H](C)CO)S2(=O)=O	.	.	.	.	8	.
Nc1c(Cl)ncnc1N/N=C/c1ccc2ccccc2n1	3	-3	.	3	.	503*
O=C(CSc1ncccn1)N1CCCc2ccccc21	4	5	.	1	.	1
CN(C)c1ccc(/C=C2\SC(=S)N(Nc3ncc(C(F)(F)F)cc3Cl)C2=O)cc1	52*	8	-3	4	-3	1
